Sampled rows, rich in hits. Any-hit rate of the full collection: about 27%.
Cav32 inh – human Cav3.2 channel inhibition, primary screen; O95180; Cav3.2-expressing cells, Fluo-4 calcium fluorescence FDSS; hits give low values; B-score at 10 µM; hit rate 4% among 100,000; AID 449739;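 active = single-dose well whose peak fluorescence ratio is a statistical outlier from its plate by either plate-standardised score or position-corrected B-score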
CYP2C9 inh – human CYP2C9 inhibition; P11712; CYP2C9 Supersomes, luciferin-H conversion, luminescence; inhibition, % at 5 µM; hit rate 20% among 96,000; AID 777;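 active = blocking of liver enzyme CYP2C9 beyond about 50% at 5 µM, limit read from the data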
Target sequence (P11712 whole entry, looked up): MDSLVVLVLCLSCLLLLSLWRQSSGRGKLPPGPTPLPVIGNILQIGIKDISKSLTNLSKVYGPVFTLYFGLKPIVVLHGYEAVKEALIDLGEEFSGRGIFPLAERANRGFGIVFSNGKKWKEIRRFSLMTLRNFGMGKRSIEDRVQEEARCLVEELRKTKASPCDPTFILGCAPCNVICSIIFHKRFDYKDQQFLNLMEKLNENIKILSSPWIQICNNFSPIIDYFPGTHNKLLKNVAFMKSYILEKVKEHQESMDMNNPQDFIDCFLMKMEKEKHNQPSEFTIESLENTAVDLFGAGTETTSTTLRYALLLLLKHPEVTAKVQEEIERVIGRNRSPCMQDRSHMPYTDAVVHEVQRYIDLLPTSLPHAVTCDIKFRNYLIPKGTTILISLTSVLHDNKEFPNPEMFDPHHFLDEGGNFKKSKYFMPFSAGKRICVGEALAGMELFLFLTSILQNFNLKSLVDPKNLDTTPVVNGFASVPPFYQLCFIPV
CYP2C9 activ – increases human cytochrome P450 2C9 activity. P11712. recombinant CYP2C9, luciferin-H conversion, luminescence; hits give high values; factor 1 = untreated enzyme, 0 = blocked. activation factor at 5 µM. hit rate 1.4% among 96,000. AID 1024;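 active = activation factor of 2 or more for CYP2C9 at a 5 µM dose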
CYP2C19 act – increases human CYP2C19 enzyme activity. P33261. recombinant CYP2C19, luciferin-H EGE luminescence; hits give high values; 0 = fully inhibited enzyme, 1 = untreated enzyme. activation factor at 5 µM. 96,000 tested, under 10 active. AID 1025;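 active = activation factor of at least 2 at 5 µM in the primary screen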
CYP2C19 inh – blocks human cytochrome P450 2C19. inhibition, % at 5 µM. hit rate 21% among 96,000. CYP2C19 Supersomes, luciferin-H EGE luminescence, 30 min. P33261;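 active = CYP2C19 inhibition above a set limit at 5 µM in the primary screen, cut at about 50% in these data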
Each line names hits and unclear results; the compound was inactive in the other large screens.

CCC1=C2CC[C@H]3C(=O)N(CC(=O)OC)C(=O)[C@H]3[C@H]2[C@@]2(C)C(=NCC(=O)OC)OC(=O)N2C1=O	none (no result: CYP2C9 inh, CYP2C9 activ, CYP2C19 act, CYP2C19 inh)
CCC(NC(=O)NC1=NCCS1)(C(F)(F)F)C(F)(F)F	none
CC(C)(C)c1ccc(Cn2ccc(-c3ccc4c(c3)OCO4)n2)cc1	none
Cn1cccc1-c1nc2ccc(NC(=O)c3ccc([N+](=O)[O-])cc3)cc2[nH]1	none
COc1cc([C@H]2[C@@H]3CCCC[C@]3(O)CCN2CC(=O)Nc2ccc(C)cc2)ccc1O	CYP2C9 inh 74, CYP2C19 inh 63
CCN(CC)S(=O)(=O)c1ccc(NC(=O)COc2c(OC)cccc2OC)cc1	none
O=C(CN1C(=O)CSc2ccccc21)NC1CCCC1	CYP2C9 activ 2.3 (no result: Cav32 inh)
O=C(c1cccnc1Nc1ccc2c(c1)CCC2)N1CCOCC1	CYP2C19 inh 70.5
Cc1cc(C(=O)N(C)C)sc1-c1ccccc1	none (no result: CYP2C9 inh, CYP2C9 activ, CYP2C19 act, CYP2C19 inh)
CCOC(=O)COc1ccc(-c2nnc(-c3ccccc3)o2)cc1	none
COc1ccc(CCNC(=O)C2CCN(S(=O)(=O)c3c(C)noc3C)CC2)cc1OC	none
COc1ccc(NC(=O)CN2CCN(S(=O)(=O)c3ccc(Cl)cc3)CC2)cc1	CYP2C19 inh 81
CCC(c1nnnn1Cc1ccco1)N(CCc1ccccc1)Cc1cc2cc(C)ccc2[nH]c1=O (stereo unspecified)	none
CC1CC(N(C(=O)c2ccccc2Cl)c2ccccc2)c2ccccc2N1 (stereo unspecified)	none (no result: Cav32 inh)
COc1ccccc1N1CCN(Cc2ccco2)CC1	none
O=S(=O)(CCc1ccccc1)N1CCOCC1	CYP2C19 inh 70
COc1ccc(C(=O)NCCc2cn3ccc(C)cc3n2)cc1	CYP2C19 inh 75
COc1ccc(C2c3c(ccc4ccccc34)Oc3ncn4nc(CO/N=C/c5ccccc5)nc4c32)cc1 (stereo unspecified)	Cav32 inh -4.6, CYP2C9 inh 56
Cc1ccc(S(=O)(=O)Nc2nonc2C)cc1	none (no result: Cav32 inh)
Cc1cccc(NC(=O)c2ccc(NS(=O)(=O)c3c(C)noc3C)cc2)c1	none
Nc1nnnn1N=C1CCCCC1	none
Cc1ccc2nsnc2c1S(=O)(=O)N1CCN(CCc2ccccc2)CC1	CYP2C19 inh 92
C=CCn1c(SCC(=O)Nc2ccc(C)cc2C)nnc1-c1cccnc1	CYP2C9 inh 86.9
COC(C[C@H]1O[C@H]1[C@H](O)[C@H](C)OCc1ccccc1)OC	none (no result: CYP2C9 inh, CYP2C9 activ, CYP2C19 act, CYP2C19 inh)
CCN1C(=O)C2(/C(=C(\O)c3ccc4c(c3)OCCO4)C(=O)C(=O)N2CCCOC)c2ccccc21 (stereo unspecified)	none
CCCC(=O)Oc1ccccc1C1SCc2cc(C)c(C)cc2CS1	none (no result: Cav32 inh)
O=C(/C=C/c1ccc2c(c1)OCO2)c1ccc(F)cc1	none (no result: CYP2C9 inh, CYP2C9 activ, CYP2C19 act, CYP2C19 inh)
O=C(/C=C/c1cc([N+](=O)[O-])ccc1OC(F)F)NCc1ccc(F)cc1	Cav32 inh -6.12
O=C(CN1C(=O)c2ccccc2S1(=O)=O)Nc1ccc(S(=O)(=O)N2CCCCC2)cc1	CYP2C9 inh 62 (no result: Cav32 inh)
CCOc1ccc(S(=O)(=O)Nc2cccc(Cl)c2)cc1	Cav32 inh -3.7 (no result: CYP2C9 inh, CYP2C9 activ, CYP2C19 act, CYP2C19 inh)
O=c1c2ccccc2nc(-c2ccco2)n1CCCn1ccnc1	CYP2C9 inh 65, CYP2C19 inh 69
O=C(NCC1CCC(C(=O)O)CC1)c1cccnc1 (stereo unspecified)	none
CC[C@H](C)/C=C(C)/C=C/C1=CC2=CC(=O)[C@]3(C)OC(=O)[C@@H](C(C)=O)[C@@H]3C2=CO1	Cav32 inh -4 (no result: CYP2C9 inh, CYP2C9 activ, CYP2C19 act, CYP2C19 inh)
N[C@@H](Cc1ccccc1)c1nnc(SCc2ccccc2F)o1	none (no result: CYP2C9 inh, CYP2C9 activ, CYP2C19 act, CYP2C19 inh)
COc1ccc(-c2nnc(SCC(=O)Nc3cc(F)ccc3C)o2)cc1	Cav32 inh -5.6, CYP2C19 inh 54
Cc1c(N2C(=O)/C(=C3/C(=O)N(C)c4ccccc43)SC2=S)c(=O)n(-c2ccccc2)n1C	none
Cc1ccc(Cl)cc1NC(=O)c1cccc(OC(F)F)c1	CYP2C19 inh 55
Cc1ccc(S(=O)(=O)Cn2nnnc2CN(Cc2ccco2)CC2CCCO2)cc1 (stereo unspecified)	CYP2C9 inh 91, CYP2C19 inh 84
COc1ccc(NC(=O)CNS(=O)(=O)c2ccccc2)cc1Cl	CYP2C19 inh 63
c1ccc(Cn2nnnc2C(c2ccccn2)N2CCN(c3ccccc3)CC2)cc1 (stereo unspecified)	CYP2C19 inh 61
Cc1cc(Cl)ccc1OCC(=O)N1C(C)CCCC1C (stereo unspecified)	none
CCCC(=O)Nc1ccc(Br)cn1	none
Cc1ccc(CSCCNC(=O)/C=C/c2ccccc2Cl)cc1	none
CC(=O)Nc1ccc(S(=O)(=O)NC2(C(F)(F)F)NC(=O)N(C3CCCCC3)C2=O)cc1 (stereo unspecified)	none
O=C(NCc1ccc(F)cc1)c1cnc(-c2ccccn2)nc1C(F)(F)F	none
COc1cc2c(cc1OC)CN(C(=O)c1cc3ccccc3oc1=O)CC2	none
O=S(=O)(c1ccccc1Cl)N1CCCC1c1nc(-c2ccccc2Cl)no1 (stereo unspecified)	CYP2C19 inh 58
COc1cccc(C(=O)Nc2ccc(F)cc2F)c1	none (no result: CYP2C9 inh, CYP2C9 activ, CYP2C19 act, CYP2C19 inh)
COc1ccc(OC)c(CC(NC(C)=O)C(=O)NC2CCN(c3nc(C)cc(C)c3C#N)CC2)c1 (stereo unspecified)	none (no result: Cav32 inh)
Cc1c(-n2cc(C(=O)c3cc(Br)ccc3O)cc(C#N)c2=O)c(=O)n(-c2ccccc2)n1C	CYP2C9 inh 64.4
Cc1nccc2[nH]c(=O)c(C(=O)NCCCN(C)C3CCCCC3)cc12	none
Cc1ccccc1-c1noc(CCC(=O)NCC2CCCO2)n1 (stereo unspecified)	none
Cc1nc2cc(NS(=O)(=O)c3c(C)c(C)cc(C)c3C)ccc2s1	none (no result: CYP2C9 inh, CYP2C9 activ, CYP2C19 act, CYP2C19 inh)
CCSc1ccccc1C(=O)NCCCn1ccnc1	CYP2C9 inh 63, CYP2C19 inh 92
COc1cccc(NC(=O)C(OC(=O)/C=C/c2ccc3c(c2)OCO3)c2ccccc2)c1 (stereo unspecified)	Cav32 inh -5.1, CYP2C9 inh 69
O=C(OCC#Cc1c(COC(=O)c2ccccc2)nnn1Cc1ccccc1)c1ccccc1	none (no result: CYP2C9 inh, CYP2C9 activ, CYP2C19 act, CYP2C19 inh)
Cc1cccc(OCC(=O)OCC(=O)c2c(N)n(C)c(=O)n(C)c2=O)c1C	none
CCOc1ccc(NS(=O)(=O)c2ccc(NS(=O)(=O)c3ccccc3)cc2)cc1	CYP2C9 inh 95, CYP2C19 inh 55
CCc1ccccc1NC(=O)CSc1nnc([C@@H]2CCCN2C(=O)OC(C)(C)C)o1	none
Cc1c(NC(=O)C2CCN(S(=O)(=O)c3ccc(Cl)cc3)CC2)c(=O)n(-c2ccccc2)n1C	none
CC(C)(C)c1cn(-c2ccc(Cl)cc2)c(=S)[nH]1	CYP2C19 inh 73
COc1ccc(S(=O)(=O)N2Cc3ccccc3CC2C(=O)Nc2ccc3c(c2)OCO3)cc1 (stereo unspecified)	CYP2C9 inh 62, CYP2C19 inh 85
COc1ccccc1NC(=O)CC1COc2ccccc2O1 (stereo unspecified)	CYP2C19 inh 63.8
CCC(C)[C@H](N)c1nnc(SCC(=O)Nc2cccc(Cl)c2)o1 (stereo partly specified)	CYP2C9 inh 50.5, CYP2C19 inh 97.1
Nc1nc(-c2ccco2)c(-c2ccco2)s1	CYP2C9 inh 77.3, CYP2C19 inh 78.5
Cc1cccc2cc(C#N)c(NCCCn3ccnc3)nc12	CYP2C9 inh 98.4, CYP2C19 inh 98.5
